# Results from PubChem BioAssay (NCATS).
# Records with an inconclusive call do not appear. A call without a number means that no potency is given here. Values without a mark were called inactive. Calls of active or inactive are those of the source. Calls come from the whole dose curve; as a rule, active = well fitted inhibition curve with a large enough effect; inconclusive = small, poorly fitted or top-dose-only effect; inactive = flat fitted curve, though single readings scatter.
# Experiment: P-glycoprotein substrates identified in KB-8-5-11 adenocarcinoma cell line, qHTS therapeutic library screen (AID 1346987); note: nearly all actives have a fitted effect of over 65% in size
# Settings: KB-8-5-11 (P-gp overexpressing) viability, CellTiter-Glo, 72 h; series mostly up to 44.5 µM
# How it was run: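 KB-8-5-11, a colchicine-selected P-gp-overexpressing KB-3-1 subline, was grown without colchicine for the assay. Cells were seeded at 500 cells/well, dosed in concentration-response and incubated 72 h at 37 degree C, 5% CO2. Viability was read by CellTiter-Glo luminescence.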
Compound,Potency,"activity change, negative = cytotoxicity"
COc1cc(/C=C/C(=O)O[C@H]2[C@H](O)[C@@H](CO)O[C@@]2(CO)O[C@H]2O[C@H](CO)[C@@H](O)[C@H](O)[C@H]2O)cc(OC)c1O,inactive,–
Cc1ccc(C)c(NC(=O)CNS(=O)(=O)c2ccc3[nH]c(=O)oc3c2)c1,inactive,–
CC(C)[C@@H](C(=O)O)N1Cc2c(cc(O)c3c2O[C@]2(C3)[C@H](C)CCC3C(C)(C)[C@H](O)[C@H](O)C[C@@]32C)C1=O (some centres undefined),inactive,–
C/C(=C\CCC(C)C1CC(O)C2(C)C3CCC4C(C)(C)C(OC5OCC(O)C(O)C5O)CCC45CC35CC(O)C12C)C(=O)O (centres undefined),inactive,–
CC(C)c1ccc2c(c1)C(=O)CC1C(C)(C(=O)O)CCCC21C (centres undefined),inactive,–
CC1=CC2=C(C)C(=O)[C@](C)(O)[C@H](O)C2=CO1,inactive,–
C[C@H]1[C@H](C)CC[C@]2(C(=O)O)CC[C@]3(C)C(=CCC4[C@@]5(C)C[C@@H](O)[C@H](O)C(C)(C)C5CC[C@]43C)[C@H]12 (some centres undefined),inactive,–
COCC1OC(n2cnc3c(=O)[nH]cnc32)C(O)C1O (centres undefined),inactive,–
C[C@@H]1O[C@@H](OC2C(CO)OC(OCC3OC(OC(=O)[C@]45CCC(C)(C)CC4C4=CCC6[C@@]7(C)CC[C@@H](O)[C@](C)(C(=O)O)C7CC[C@@]6(C)[C@]4(C)CC5)C(O)C(O)C3O)C(O)C2O)[C@H](O)[C@H](O)[C@H]1O (some centres undefined),–,5.62% [at 9.29 µM]
CC/C=C\CC1C(CC(=O)O)CCC1OC1OC(CO)C(O)C(O)C1O (centres undefined),inactive,–
C=C1CC[C@@]2(OC1)O[C@H]1CC3[C@@H]4CC=C5C[C@H](O[C@H]6OC[C@@H](O)C(O)[C@@H]6O[C@@H]6O[C@@H](C)[C@H](O)[C@@H](O[C@@H]7O[C@H](CO)[C@@H](O)[C@H](O)[C@H]7O)[C@H]6O)C[C@@H](O)[C@]5(C)C4CC[C@]3(C)[C@H]1[C@@H]2C (some centres undefined),–,2.38% [at 9.29 µM]
C=C(CO)C(=O)O[C@H]1C[C@@]23O[C@@H]2CC/C(=C/[C@H]2OC(=O)C(=C)[C@H]12)CO[C@H]3O,inactive,–
CN1CCN(C2=Nc3ccccc3Nc3ccc(O)cc32)CC1,inactive,–
COc1ccc(C(=O)NCc2cc(C(C)C)no2)cc1OC1CCN(C)CC1,inactive,–
